Test results from PubChem BioAssay AID2685 (National Center for Advancing Translational Sciences (NCATS), 2010).
Hit rate of the full screen: of about 320,000 compounds, about 2,100 (0.66%) were called active. Not shown: some 53% with an inconclusive outcome. The call rests on the fitted dose curve; in most records, active means well fitted inhibition curve with a large enough effect in the signal ratio, with a control signal flat (not every such curve was filed as active); inconclusive means small, poorly fitted or top-dose-only effect, or effect the other way, or a change in a side signal; inactive means flat fitted curve, though single readings scatter; the % refers to the signal ratio. Many of the other results were omitted from the sample, so actives are more common in it than they were.

Test: qHTS Assay for Lipid Storage Modulators in Drosophila S3 Cells;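 on cell number change: cells counted by Cell Tracker Red CMTPX staining in the red channel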; on lipid storage change, negative = inhibition: on the % scale 0 is the no-effect control and ±100 the full control effect
Settings: BODIPY lipid droplet fluorescence, 18-24 h, cells fed with added oleic acid; cell number change: measured here: cell count max response; series mostly up to 46.1 µM; lipid storage change, negative = inhibition: at the top concentration
How it was run: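 Drosophila S3 cells got compounds at several concentrations plus oleic acid (400 uM solution). Laser-scanning cytometry with 488 nm excitation read lipid droplets at 500-530 nm and cells at 575-640 nm. Percent activity was relative to 20 uM Triacsin C.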
Potency means the concentration at half of the fitted maximal effect.

SMILES	lipid storage change, negative = inhibition	cell number change [%]	outcome	Potency
O=C(O)c1cc(=O)c2cc(Cl)ccc2o1		-8.2		23.1 µM (active)
CCCN(CCC)S(=O)(=O)c1cc(CN2C(=O)c3cccnc3C2=O)ccc1OC	24.4% (inactive)	9.22		
NC(=O)C1CCN(C(=O)CSc2nc3ccccc3s2)CC1		5.89		16.4 µM (active)
N#Cc1c(C(F)(F)F)cc(-c2ccc(F)cc2)nc1SCC(=O)O	17% (inactive)	0.873		
O=c1[nH]c(/C=C/c2cccc3ccccc23)nc2ccccc12	-10.1% (inactive)	1.01		
O=C(NC1CCCC1)C1CCC(=O)N1C1CCCCC1 (stereo unspecified)	-0.542% (inactive)	1.84		
CCN(CC)S(=O)(=O)c1ccc(S(=O)(=O)N2CCCC2)cc1	-3.92% (inactive)	4.33		
CCOC(=O)c1nc2sc(C)c(C)c2c(=O)[nH]1	5.14% (inactive)	-3.45		
COc1ccc(Cl)cc1NC(=O)CCn1c(=O)oc2ccccc21	-13.1% (inactive)			
CCOc1ccc2c(c1)C(C)=CC(C)(C)N2S(=O)(=O)c1ccc(C)cc1	0.5% (inactive)	-19.8		
O=C1NC(=S)N/C1=C/c1ccc(Oc2ccc(C(F)(F)F)cc2[N+](=O)[O-])c(Cl)c1	-0.498% (inactive)	-6.9		
CC(C)CC(=O)Nc1ccc(C(=O)CN2CCN(c3ccc(O)cc3)CC2)cc1		-10.4		4.61 µM (active)
CCc1ccc(NC(=O)C2=CC(c3ccc(OC)cc3)=NS(=O)(=O)N2C)cc1		-11.3		10.3 µM (active)
CN1CCN(CCCNC(=S)Nc2ccc(F)c(Cl)c2)CC1			inactive	
FC(F)(F)c1cccc(-c2ccn3ncnc3n2)c1	8.44% (inactive)	16.1		
CCNC(=S)Nc1cccc([N+](=O)[O-])c1	13.2% (inactive)	16.5		
COc1cc(C(=O)Nc2ccccc2N2CCOCC2)ccc1OCC(=O)N1CCOCC1	-20.4% (inactive)			
O=C(Nc1ccccn1)c1ccc([N+](=O)[O-])o1		-6.3		20.6 µM (active)
COC(=O)CCCCCCCCCC[N+]1(C)CCCCC1	7.23% (inactive)	12.8		
CCCCCC/C=N/Nc1nnc(Cc2ccc(OC)c(OC)c2)c(=O)[nH]1	-24% (inactive)			
O=C(CSc1ncn[nH]1)N1CCN(S(=O)(=O)c2ccccc2)CC1	4.24% (inactive)	11.4		
CCOC(=O)C1CCN(Cc2nnc(-c3ccccc3C)o2)CC1	0.348% (inactive)	14.7		
CN(C)S(=O)(=O)c1cc(NC(=O)c2ccc(-n3ccnc3)c([N+](=O)[O-])c2)ccc1Cl		5.46		20.6 µM (active)
Cc1ccc(CNC(=O)/C=C/C(=O)O)cc1	-3.52% (inactive)	15		
Cc1cccc(OCC(=O)N=Nc2c(O)[nH]c3ccc([N+](=O)[O-])cc23)c1		-0.974	inactive	

SMILES	lipid storage change, negative = inhibition	cell number change [%]	outcome	Potency
CCOC(=O)COc1ccc(S(=O)(=O)N2CCN(C(=O)OCC)CC2)cc1		-5.47	inactive	
CCC(=O)Nc1ccc(S(=O)(=O)c2ccc(NC(=O)CC)cc2)cc1		0.0647		10.3 µM (active)
COc1ccc(N2CCN(C(=O)CCNS(=O)(=O)c3cc(Br)cnc3N)CC2)cc1			inactive	
COc1cc2c(cc1OC)C(c1ccc3c(c1)OCO3)C1=C(CC(C)(C)CC1=O)N2 (stereo unspecified)	-20.1% (inactive)	-17.2		
CC(=O)C1=NN(c2ccc(Cl)cc2)C(c2ccc3c(c2)OCO3)N(C(C)=O)N1C (stereo unspecified)	10.1% (inactive)	4.72		
CCC(=O)Nc1ccc2oc(-c3cccnc3)nc2c1		17.6	inactive	
COc1cc2c(cc1OC)C(COc1ccc(F)cc1)N(C(C)=O)CC2 (stereo unspecified)	-27.7% (inactive)	-4.23		
CCC(C)[C@H](NC(=O)NCc1cccc(OC)c1)C(=O)O (stereo partly specified)		1.61		6.51 µM (active)
CC(=O)c1ccc(S(=O)(=O)NC2CCSc3ccccc32)cc1 (stereo unspecified)	34% (inactive)	11.1		
Fc1ccc(-c2csc(-c3ccncc3)n2)cc1	4.09% (inactive)	8.89		
O=C(N/N=C/c1ccccn1)c1cc(-c2ccncc2)nc2ccccc12	24.3% (inactive)	0.674		
Cc1ccc(CS(=O)(=O)CCC(=O)NCc2ccc(F)cc2)cc1	0.549% (inactive)	22.6		
CN1CCN(C(=O)/C(=C\c2ccccc2)c2ccccc2)CC1		-17.9		18.4 µM (active)
O=C(Nc1cccc(-c2ccc(F)cc2)c1)C1CCCN(Cc2cccnc2)C1 (stereo unspecified)	-8.86% (inactive)	-21.8		
O=C(Cc1ccccc1)NCc1n[nH]c(=S)n1-c1ccc(Br)cc1	1.65% (inactive)	12.1		
Cc1nc(CS(=O)c2ccc(Cl)cc2)cc(N2CCOCC2)n1 (stereo unspecified)	-9.48% (inactive)	-22.4		
CCOC(=O)N1CCC(NCCNC(=O)c2ccco2)CC1		-0.499	inactive	
O=C(CN1C2CCCC1CC(NC(=O)c1ccco1)C2)Nc1ccccc1C(F)(F)F (stereo unspecified)		1.61	inactive	
Cc1ccc(NC(=O)c2cccnc2)cc1S(=O)(=O)N(C)C	-15% (inactive)	5.29		
CCc1c(C(C)S(=O)(=O)c2ccc(C)cc2)[nH]c(=O)n1-c1ccc(C)cc1 (stereo unspecified)		-0.34		29.1 µM (active)
CC(=O)N[C@H](C(=O)N[C@@H](C)C(=O)N[C@H](C#N)CC(=O)O)C(C)C	11.1% (inactive)	8.31		
C=CCn1c(SC(C)CC)nc(O)cc1=O (stereo unspecified)			inactive	
Nc1nonc1-n1nnc(C(=O)N/N=C/c2ccc(OCc3ccccc3)cc2)c1CN1CCCCC1			inactive	
CC(C)N(C(=O)Cn1c(=O)oc2ccccc21)c1ccccc1		12.3	inactive	
